According to publication PMC11574364:

Tests used:
Assay in all cases: protein domain microarray probed with biotinylated miRNA; Domain array: 20 mM Tris-HCl pH 7.4, 200 mM KCl, 0.2 mM EDTA, 0.05% NP40, 2 ug/ul heparin, overnight 4 C. ORF array: PBS pH 7.0 with RNase inhibitor, 100 ng RNA; high values mean tight binding
Conditions in all cases: ssRNA
hnRNP-P2 = hnRNP-P2 (Homo sapiens, UniProt P35637)
hnRNP-H2 = target: T1, hnRNP-H2 (Homo sapiens, UniProt P55795)
T1 sequence: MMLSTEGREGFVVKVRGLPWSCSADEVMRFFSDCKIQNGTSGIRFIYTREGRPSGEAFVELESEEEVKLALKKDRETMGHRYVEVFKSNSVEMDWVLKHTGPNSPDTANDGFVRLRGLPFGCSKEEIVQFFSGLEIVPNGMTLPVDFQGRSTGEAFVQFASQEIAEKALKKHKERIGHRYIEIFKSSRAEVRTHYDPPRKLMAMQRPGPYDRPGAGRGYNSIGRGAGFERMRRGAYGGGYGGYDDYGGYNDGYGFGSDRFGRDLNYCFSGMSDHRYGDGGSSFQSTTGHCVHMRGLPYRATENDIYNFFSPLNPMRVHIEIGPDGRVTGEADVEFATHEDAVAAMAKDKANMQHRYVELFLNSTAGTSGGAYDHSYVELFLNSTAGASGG

MTHFSD = target: T2, MTHFSD (Homo sapiens, UniProt Q2M296)
T2 sequence: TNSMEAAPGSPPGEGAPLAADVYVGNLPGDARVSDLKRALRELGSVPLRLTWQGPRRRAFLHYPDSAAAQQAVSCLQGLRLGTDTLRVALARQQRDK

IGF2BP3 = IGF2BP3 (Homo sapiens, UniProt O00425)
NCBP2L = target: T3, NCBP2L (Homo sapiens, UniProt A6PVI3)
T3 sequence: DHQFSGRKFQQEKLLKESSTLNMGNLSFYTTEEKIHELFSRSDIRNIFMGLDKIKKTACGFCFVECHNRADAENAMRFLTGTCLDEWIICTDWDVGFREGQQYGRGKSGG

hnRNP-I(1-2) = hnRNP-I(1-2) (Homo sapiens, UniProt P26599)
LARP7(1) = target: T4, LARP7(1) (Homo sapiens, UniProt Q4G0J3)
T4 sequence: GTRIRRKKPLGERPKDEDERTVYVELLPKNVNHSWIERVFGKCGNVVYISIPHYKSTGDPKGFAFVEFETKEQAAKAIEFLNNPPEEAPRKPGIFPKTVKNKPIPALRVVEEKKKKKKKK

CELF5(1-2) = CELF5(1-2) (Homo sapiens, UniProt Q8N6W0)
EIF4H = EIF4H (Homo sapiens, UniProt Q15056)
PABPC1L2A = PABPC1L2A (Homo sapiens, UniProt Q5JQF8)
CELF6(1-2) = CELF6(1-2) (Homo sapiens, UniProt Q96J87)
NCBP2 = target: T5, NCBP2 (Homo sapiens, UniProt P52298)
T5 sequence: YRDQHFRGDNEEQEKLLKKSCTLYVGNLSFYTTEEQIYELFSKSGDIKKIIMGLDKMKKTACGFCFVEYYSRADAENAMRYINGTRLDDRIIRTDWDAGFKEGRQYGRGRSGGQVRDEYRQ

hnRNP-D-like = target: T6, hnRNP-D-like (Homo sapiens, UniProt O14979)
T6 sequence: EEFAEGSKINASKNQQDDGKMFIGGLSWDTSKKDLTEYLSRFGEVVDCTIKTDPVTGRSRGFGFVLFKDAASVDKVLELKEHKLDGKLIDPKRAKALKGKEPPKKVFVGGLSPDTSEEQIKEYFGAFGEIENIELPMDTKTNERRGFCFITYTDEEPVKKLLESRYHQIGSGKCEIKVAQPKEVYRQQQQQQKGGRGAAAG

IGF2BP2 = IGF2BP2 (Homo sapiens, UniProt Q9Y6M1)
NIFK = NIFK (Homo sapiens, UniProt Q9BYG3)
PABPNL1 = target: T7, PABPNL1 (Homo sapiens, UniProt A6NDY0)
T7 sequence: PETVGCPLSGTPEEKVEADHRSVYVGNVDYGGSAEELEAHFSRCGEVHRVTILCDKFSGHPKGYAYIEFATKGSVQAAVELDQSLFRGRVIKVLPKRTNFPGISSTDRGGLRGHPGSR

PABPC5 = PABPC5 (Homo sapiens, UniProt Q96DU9)
MYEF2(1-2) = target: T8, MYEF2(1-2) (Homo sapiens, UniProt Q9P2K5)
T8 sequence: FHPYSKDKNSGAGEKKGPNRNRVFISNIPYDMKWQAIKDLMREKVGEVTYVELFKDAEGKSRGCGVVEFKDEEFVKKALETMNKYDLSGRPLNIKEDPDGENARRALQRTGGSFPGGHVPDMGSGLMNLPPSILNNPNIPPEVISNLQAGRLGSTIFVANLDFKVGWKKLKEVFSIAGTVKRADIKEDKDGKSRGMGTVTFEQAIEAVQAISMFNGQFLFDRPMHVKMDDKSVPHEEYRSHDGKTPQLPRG

CIRBP = target: T9, CIRBP (Homo sapiens, UniProt Q14011)
T9 sequence: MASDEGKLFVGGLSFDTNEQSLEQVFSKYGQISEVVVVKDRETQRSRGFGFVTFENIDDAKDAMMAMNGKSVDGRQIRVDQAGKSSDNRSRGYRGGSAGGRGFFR

ELAVL4 = ELAVL4 (Homo sapiens, UniProt P26378)
Sequence of ELAVL4 (P26378 30-385): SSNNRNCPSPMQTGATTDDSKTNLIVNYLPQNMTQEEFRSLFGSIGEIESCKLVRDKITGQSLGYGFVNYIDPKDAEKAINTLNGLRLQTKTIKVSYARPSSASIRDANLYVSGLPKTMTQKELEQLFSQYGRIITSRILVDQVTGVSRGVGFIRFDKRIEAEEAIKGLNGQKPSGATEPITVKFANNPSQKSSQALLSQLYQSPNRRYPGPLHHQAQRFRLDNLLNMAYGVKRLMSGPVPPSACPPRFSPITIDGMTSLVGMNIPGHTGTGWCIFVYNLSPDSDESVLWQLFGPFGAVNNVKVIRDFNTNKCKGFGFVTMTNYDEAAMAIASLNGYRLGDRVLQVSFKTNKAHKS

Sequence of hnRNP-I(1-2) (P26599 40-280): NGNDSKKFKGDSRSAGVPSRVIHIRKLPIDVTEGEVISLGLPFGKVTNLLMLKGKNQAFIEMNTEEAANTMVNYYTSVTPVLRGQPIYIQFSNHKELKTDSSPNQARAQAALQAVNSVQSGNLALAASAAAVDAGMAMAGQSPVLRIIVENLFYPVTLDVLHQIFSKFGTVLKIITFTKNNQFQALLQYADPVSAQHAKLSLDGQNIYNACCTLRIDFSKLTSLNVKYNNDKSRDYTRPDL
Sequence of PABPC5 (Q96DU9 whole entry): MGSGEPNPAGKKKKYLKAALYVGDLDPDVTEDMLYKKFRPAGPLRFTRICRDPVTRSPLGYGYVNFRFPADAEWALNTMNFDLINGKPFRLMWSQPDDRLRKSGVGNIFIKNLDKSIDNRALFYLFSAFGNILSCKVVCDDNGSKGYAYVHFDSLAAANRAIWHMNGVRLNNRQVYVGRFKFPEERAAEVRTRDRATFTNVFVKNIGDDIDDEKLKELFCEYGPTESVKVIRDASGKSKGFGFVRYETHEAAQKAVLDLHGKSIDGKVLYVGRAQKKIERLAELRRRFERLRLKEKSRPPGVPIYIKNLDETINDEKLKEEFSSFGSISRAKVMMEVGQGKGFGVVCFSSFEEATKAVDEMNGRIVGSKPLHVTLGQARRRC
Sequence of CELF5(1-2) (Q8N6W0 20-233): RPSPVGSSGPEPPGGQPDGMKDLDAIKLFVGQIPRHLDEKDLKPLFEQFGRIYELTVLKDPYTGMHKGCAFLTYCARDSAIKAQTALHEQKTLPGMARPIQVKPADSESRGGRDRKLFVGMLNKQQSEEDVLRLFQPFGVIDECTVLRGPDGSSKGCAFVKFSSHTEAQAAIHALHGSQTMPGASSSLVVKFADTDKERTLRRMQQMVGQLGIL
Sequence of CELF6(1-2) (Q96J87 21-233): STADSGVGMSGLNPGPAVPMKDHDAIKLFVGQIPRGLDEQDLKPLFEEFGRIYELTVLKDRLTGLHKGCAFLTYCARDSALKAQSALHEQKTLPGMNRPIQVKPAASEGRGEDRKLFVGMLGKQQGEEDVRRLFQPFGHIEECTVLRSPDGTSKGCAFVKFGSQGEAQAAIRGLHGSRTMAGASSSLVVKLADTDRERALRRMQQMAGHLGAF
Sequence of hnRNP-P2 (P35637 265-390): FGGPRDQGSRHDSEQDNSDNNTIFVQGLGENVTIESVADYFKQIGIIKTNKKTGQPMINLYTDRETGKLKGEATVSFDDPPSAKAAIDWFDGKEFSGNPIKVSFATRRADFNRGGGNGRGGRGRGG
Sequence of IGF2BP3 (O00425 1-176): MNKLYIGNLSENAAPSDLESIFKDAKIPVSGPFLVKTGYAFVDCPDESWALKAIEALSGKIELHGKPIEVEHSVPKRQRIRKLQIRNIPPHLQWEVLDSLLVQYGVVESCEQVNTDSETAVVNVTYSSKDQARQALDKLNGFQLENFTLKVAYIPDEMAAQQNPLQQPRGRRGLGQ
Sequence of PABPC1L2A (Q5JQF8 whole entry): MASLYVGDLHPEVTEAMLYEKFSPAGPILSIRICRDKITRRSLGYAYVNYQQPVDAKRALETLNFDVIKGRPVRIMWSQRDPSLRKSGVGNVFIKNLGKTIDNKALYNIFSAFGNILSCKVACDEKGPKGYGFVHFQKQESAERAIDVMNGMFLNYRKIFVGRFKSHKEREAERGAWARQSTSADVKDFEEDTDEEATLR
Sequence of IGF2BP2 (Q9Y6M1 1-177): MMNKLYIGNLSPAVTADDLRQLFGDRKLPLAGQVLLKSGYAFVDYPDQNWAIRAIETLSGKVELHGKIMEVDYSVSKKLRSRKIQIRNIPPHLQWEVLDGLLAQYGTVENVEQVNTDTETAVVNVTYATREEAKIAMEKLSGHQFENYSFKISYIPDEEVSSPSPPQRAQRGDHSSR

Sequence	binding signal (hnRNP-P2)	binding signal (hnRNP-H2)	binding signal (MTHFSD)	binding signal (IGF2BP3)	binding signal (NCBP2L)	binding signal (hnRNP-I(1-2))	binding signal (LARP7(1))	binding signal (CELF5(1-2))	binding signal (EIF4H)	binding signal (PABPC1L2A)	binding signal (CELF6(1-2))	binding signal (NCBP2)	binding signal (hnRNP-D-like)	binding signal (IGF2BP2)	binding signal (NIFK)	binding signal (PABPNL1)	binding signal (PABPC5)	binding signal (MYEF2(1-2))	binding signal (CIRBP)	binding signal (ELAVL4)
UGAGGUAGUAGGUUGUGUGGUU	576 ± 71.1 fluorescence intensity	727 ± 35.9 fluorescence intensity	439 ± 58.4 fluorescence intensity	36.9 ± 7.82 fluorescence intensity	239 ± 6.08 fluorescence intensity	994 ± 33.7 fluorescence intensity	234 ± 9.55 fluorescence intensity	107 ± 9.34 fluorescence intensity	208 ± 18.3 fluorescence intensity	312 ± 42.4 fluorescence intensity	224 ± 12 fluorescence intensity	68.7 ± 13.2 fluorescence intensity	751 ± 46.5 fluorescence intensity	60.9 ± 10.8 fluorescence intensity	207 ± 7.23 fluorescence intensity	1609 ± 3.14 fluorescence intensity	304 ± 27.6 fluorescence intensity	1050 ± 50.7 fluorescence intensity	2020 ± 38.1 fluorescence intensity	1510 ± 102 fluorescence intensity
AGAGGUAGUAGGUUGCAUAGUU	131 ± 2.9 fluorescence intensity	907 ± 16.1 fluorescence intensity	716 ± 48.4 fluorescence intensity	46.2 ± 3.19 fluorescence intensity	202 ± 9.81 fluorescence intensity	1010 ± 92.8 fluorescence intensity	137 ± 1.39 fluorescence intensity	56.1 ± 4.7 fluorescence intensity	115 ± 9.98 fluorescence intensity	179 ± 20.3 fluorescence intensity	88.4 ± 8.85 fluorescence intensity	29.2 ± 11.8 fluorescence intensity	601 ± 9.77 fluorescence intensity	130 ± 20.3 fluorescence intensity	81.96 ± 0.608 fluorescence intensity	1510 ± 38.3 fluorescence intensity	351 ± 14.6 fluorescence intensity	1130 ± 77.2 fluorescence intensity	2620 ± 43 fluorescence intensity	1830 ± 31 fluorescence intensity
UGAGGUAGUAGGUUGUAUAGUU	58.1 ± 13.9 fluorescence intensity	258 ± 16.1 fluorescence intensity	133 ± 32.4 fluorescence intensity	–	40.6 ± 4.36 fluorescence intensity	293 ± 83.2 fluorescence intensity	35.35 ± 0.0495 fluorescence intensity	24.4 ± 2.19 fluorescence intensity	31.8 ± 3.73 fluorescence intensity	46.3 ± 9.23 fluorescence intensity	28.4 ± 3.05 fluorescence intensity	–	288 ± 15.7 fluorescence intensity	28.3 ± 5.47 fluorescence intensity	23 ± 0.658 fluorescence intensity	531 ± 16.5 fluorescence intensity	52 ± 3.7 fluorescence intensity	228 ± 4.88 fluorescence intensity	1010 ± 76.7 fluorescence intensity	725 ± 56.5 fluorescence intensity
CAGUGCAAUGAUGAAAGGGCAU	40.3 ± 3.56 fluorescence intensity	944.5 ± 8.38 fluorescence intensity	349.3 ± 0.905 fluorescence intensity	20.1 ± 2.45 fluorescence intensity	162 ± 7.95 fluorescence intensity	185 ± 5.4 fluorescence intensity	104 ± 10.5 fluorescence intensity	52.7 ± 5.17 fluorescence intensity	71.2 ± 5.92 fluorescence intensity	88.7 ± 6.19 fluorescence intensity	105 ± 14.1 fluorescence intensity	–	250 ± 14.8 fluorescence intensity	91.7 ± 5.63 fluorescence intensity	38.6 ± 4.43 fluorescence intensity	2030 ± 144 fluorescence intensity	187 ± 8.46 fluorescence intensity	826 ± 53.3 fluorescence intensity	2040 ± 82.9 fluorescence intensity	1170 ± 66.8 fluorescence intensity
UGAGGUAGUAGGUUGUAUGGUU	441 ± 19.8 fluorescence intensity	663 ± 15.2 fluorescence intensity	488 ± 22.1 fluorescence intensity	22.9 ± 3.19 fluorescence intensity	180 ± 10.2 fluorescence intensity	911 ± 32.3 fluorescence intensity	153.2 ± 0.424 fluorescence intensity	48 ± 2.14 fluorescence intensity	93.9 ± 8.49 fluorescence intensity	240 ± 13.7 fluorescence intensity	89.8 ± 3.29 fluorescence intensity	66.8 ± 8.78 fluorescence intensity	741 ± 27.9 fluorescence intensity	49.2 ± 7.44 fluorescence intensity	138 ± 7.4 fluorescence intensity	1110 ± 57.4 fluorescence intensity	291 ± 13.4 fluorescence intensity	789 ± 41.9 fluorescence intensity	1980 ± 32.4 fluorescence intensity	1450 ± 42.8 fluorescence intensity
UAGCUUAUCAGACUGAUGUUGA	–	20 ± 0.509 fluorescence intensity	42.6 ± 13.9 fluorescence intensity	–	43.9 ± 1.85 fluorescence intensity	72.7 ± 35.4 fluorescence intensity	–	–	–	–	32.2 ± 4.03 fluorescence intensity	–	40.3 ± 4.07 fluorescence intensity	21.5 ± 2.16 fluorescence intensity	–	322 ± 10.4 fluorescence intensity	–	393 ± 6.4 fluorescence intensity	801 ± 174 fluorescence intensity	825 ± 34.8 fluorescence intensity
